Results: PubChem BioAssay AID504558 (Broad Institute, 2011)
Hit rate of the full screen: of about 350,000 compounds, about 2,400 (0.69%) were called active. Shown is part of a subset that was picked to be rich in actives. Unmarked numbers belong to inactive results. No stated cut-off is given here; in the data, active means inhibition above about 41%; inconclusive means no clear call, values can overlap the other calls; inactive means below that.

Test: blockers of LMP1-induced NF-kB reporter signal – cell-based, luminescence, single point, primary screen (AID 504558);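 further: 0% = neutral control wells and 100% = reference inhibitor control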
Settings: LMP1-induced NF-kappaB luciferase reporter cells, at 12.5 µM, hits give high values

Row | Structure (SMILES) | inhibition
1 | CCC(=O)c1ccc(OCC(O)CN2CCN(c3cccc(C(F)(F)F)c3)CC2)cc1 (centres undefined) | 1.92%
2 | CCC(C)NC(=O)C1c2ccccc2C(=O)N1Cc1ccccc1 (centres undefined) | 30.9%
3 | O=C(O)c1ccc(N/N=C/c2ccc3ncccc3c2)cc1 | 44.3% (active)
4 | C=C(C)C(=O)O[C@H]1C/C(C)=C\C(=O)/C=C(\C)[C@H](O)[C@@H]2OC(=O)C(=C)[C@@H]21 | 88.8% (active)
5 | CC1CCCC(C)N1C(=O)COC(=O)c1ccccc1C(=O)c1ccccc1 (centres undefined) | -3.93%
6 | O=C1/C(=C\c2ccc([N+](=O)[O-])cc2)CS(=O)(=O)C/C1=C/c1ccc([N+](=O)[O-])cc1 | 92.5% (active)
7 | COC(=O)[C@@]1(C)[C@H]2C(=O)N(Cc3ccccc3)C(=O)[C@H]2[C@H]2CN=C(SCC3CC3)N21 | -0.447%
8 | COc1cccc(/C=N/NC(=O)c2[nH]nc3c2CCc2ccccc2-3)c1O | 69.4% (active)
9 | CC1(C)OC(=O)C2=C(CC(c3ccccc3)OC2CCc2ccccc2)O1 (centres undefined) | 3.89%
10 | O=C(CSc1c2c(nc3ccc(Cl)cc13)CCCC2)NCc1ccco1 | 19.1%
11 | C[C@@H]1CN([C@H](C)CO)C(=O)CCCn2nncc2CO[C@@H]1CN(C)C(=O)OCc1ccccc1 | 3.33%
12 | COc1ccc(Cn2c(=O)oc3ccccc32)cc1 | -3.08%
13 | Cc1cccc(NC(=O)c2nc(S(=O)(=O)Cc3ccccc3)ncc2Cl)c1 | 19.5%
14 | C[C@@H]1CN([C@@H](C)CO)C(=O)CCCn2nncc2CO[C@H]1CN(C)Cc1ccc(C(F)(F)F)cc1 | -1.15%
15 | O[C@H]1C[C@H](c2ccc(Cl)cc2)N(Cc2cccs2)C[C@@H]1n1cc(C2CC2)nn1 | 1.65%
16 | CCN1C(=O)[C@H]2[C@@H](c3ccccc3)N[C@]3(CCCN(Cc4ccc(C)cc4)C3=O)[C@H]2C1=O | -1.4%
17 | O=C(c1cc(-c2ccc(O)cc2)on1)N1CCOCC1 | 12%
18 | O=S1(=O)CCN(C2CCCCCCCCCCC2)CC1 | 3.93%
19 | Cc1ccccc1NC(=O)Cc1nc(COC(=O)CNC(=O)c2ccc(Cl)cc2Cl)cs1 | -5.79%
20 | CCOC(=O)CN/C=C(\C#N)c1ccc(F)cc1 | 1.95%
21 | NC(=S)NN=Cc1ccc(OC(=O)COc2cc(Cl)c(Cl)cc2Cl)cn1 | 12.2%

Row | Structure (SMILES) | inhibition
22 | CCOc1ccc(N/C=C/C(=O)c2cc(OC)c(OC)c(OC)c2)cc1 | -9.23%
23 | O=C(COC(=O)/C=C/c1ccc(Cl)cc1)NC1CCS(=O)(=O)C1 (centres undefined) | -1.97%
24 | COc1cccc(NC(=O)CN(C)C(=O)c2cc(Cl)nc3ccccc23)c1 | -0.28%
25 | Cc1cccc(S(=O)(=O)N(C)C[C@H]2OCc3cnnn3CCCC(=O)N([C@@H](C)CO)C[C@H]2C)c1 | 2.93%
26 | CCN(CC)C(=O)C1=C(C)N(Cc2ccc(C(C)(C)C)cc2)C(=O)C(CC(=O)NCc2cccc3ccccc23)C1 (centres undefined) | -0.881%
27 | COc1ccc(/C=C/c2noc(-c3ccccc3OC(C)=O)n2)cc1 | 9.61%
28 | C[C@H](CO)N1C[C@H](C)[C@@H](CN(C)C(=O)C2CCCCC2)OCc2cnnn2CCCC1=O | 0.386%
29 | O=C(CSc1ccc(-c2ccco2)nn1)NCc1ccc2c(c1)OCO2 | -3.64%
30 | CN(CCO)c1ccc(/C=N/Nc2nncc3ccccc23)cc1 | 45.7% (active)
31 | CCN(CC)CCN(C(=O)c1ccc2c(c1)CCCC2)c1nc2c(OC)cccc2s1 | 9.68%
32 | CN(C)CCCN(C(=O)c1ccc(S(=O)(=O)N2CCCc3ccccc32)cc1)c1nc2ccc(F)cc2s1 | -4.71%
33 | CCN(Cc1ccncc1)C(=S)Nc1ccccc1C | 0.031%
34 | COCCCn1c(C(=O)NC2CCCCC2)cc2c(=O)n3cccc(C)c3nc21 | 1.22%
35 | Cc1nc(SCc2ccc(F)cc2)c([N+](=O)[O-])[nH]1 | 2.2%
36 | O=C(COc1ccc(S(=O)(=O)Nc2cccc(C(F)(F)F)c2)cc1)N1CCOCC1 | 5.55%
37 | Cc1ccc(/C=N/NC(=O)C2=NNC(c3ccccc3)(c3ccccc3)C2)c(O)c1 | 61.6% (active)
38 | Cc1nc2ccccn2c(=O)c1NC(=O)c1ccc(Br)o1 | 1.95%
39 | NC(=O)C1(Nc2ccc(-c3ccccc3)cc2)CCCC1 | 0.238%
40 | CCc1nnc(NC(=O)c2ccc(S(=O)(=O)NC3CCCCC3)cc2)s1 | -6.69%
41 | COc1ccccc1-n1c(SCC(=O)Nc2ccc(Cl)cc2)nc(O)c(Cc2ccccc2)c1=O | -7.65%
42 | CCOC(=O)C(=Cc1ccccc1)C(=O)c1ccccc1 | 31.5%

Row | Structure (SMILES) | inhibition
43 | O[C@H]1CN(Cc2cccs2)[C@@H](c2ccc(Cl)cc2)C[C@@H]1n1cc(C2CC2)nn1 | -3.9%
44 | O=C(CSc1ncnc2sccc12)NC1CCS(=O)(=O)C1 (centres undefined) | 5.19%
45 | CCc1c(N=O)c(-c2ccccc2)n(O)[n+]1[O-] | -1.78%
46 | Cc1cccc(-n2ncc(Cl)c(Cl)c2=O)c1 | 52.4% (active)
47 | C[C@@H]1CN([C@H](C)CO)S(=O)(=O)c2ccc(C#C[C@@H](C)O)cc2O[C@@H]1CN(C)Cc1ccc(-c2ccccc2)cc1 | -5.47%
48 | COc1cccc(NC(=O)Nc2ccc(F)cc2)c1 | -3.33%
49 | Cc1ccc2cc(/C=N/Nc3ccc(C(=O)O)cc3)c(Cl)nc2c1 | -63.4%
50 | Cc1ccccc1NC(=O)Cc1nc(COC(=O)C(C)(C)Oc2ccc(Cl)cc2)cs1 | -2.11%
51 | NC(=O)CSc1nnc(-c2cccc(S(=O)(=O)N3CCOCC3)c2)o1 | 1.36%
52 | CCN(CC)C(=O)C1=C(C)N(Cc2ccc(F)cc2)C(=O)C(CC(=O)NC2CCCC2)C1 (centres undefined) | 5.32%
53 | O=C(Nc1ccc2c(c1)[C@@H]1C[C@@H](CC(=O)N3CCCCC3)O[C@@H](CO)[C@@H]1O2)NC1CCCCC1 | 1.38%
54 | Cc1ccc(NC(=O)c2cccc(S(=O)(=O)N3CCCc4ccccc43)c2)nc1 | 16.9%
55 | CC(C)c1cc(N=O)cc(C(C)C)c1O | 11.3%
56 | CC(=O)Nc1c(-c2ccc(C)cc2)nc2ccc(Cl)cn12 | 6.02%
57 | CC1CCN(c2ccc3c(c2)S(=O)(=O)c2cc(C(=O)O)ccc2C3=O)CC1 | -11.1%
58 | O=C(CNC(=O)C(c1ccccc1)c1ccccc1)N/N=C\c1ccc2c(c1)OCO2 | -3.07%
59 | COc1ccc(S(=O)(=O)N2CCC(C(=O)NCCC(=O)Nc3ccccc3OC)CC2)cc1 | 1.21%
60 | OC(COc1ccccc1)CN1CCN(c2cccc(Cl)c2)CC1 (centres undefined) | 46.9% (active)
61 | O=C(Nc1ccc(N2CCN(C(=O)C3CC3)CC2)cc1)c1cccs1 | 4.6%
62 | COc1ccc(CS(=O)/C(Cl)=C(/Cl)C(=O)Nc2ccc(OC)nc2)cc1 (centres undefined) | 85% (active)
63 | Cc1ccc(-c2nnn(CC(=O)N(Cc3ccco3)C(C(=O)NC(C)(C)C)c3ccncc3)n2)o1 (centres undefined) | 54.6% (active)

Row | Structure (SMILES) | inhibition
64 | Nc1ccc(S(=O)(=O)NC(=O)c2ccccc2)cc1 | 5.43%
65 | COc1cccc(/C=C/C(=O)Nc2ccc3c(c2)OCCO3)c1 | 58.7% (active)
66 | CSc1nnc(NC(=O)c2nc(S(=O)(=O)Cc3ccc(C)cc3)ncc2Cl)s1 | 24.2%
67 | COc1ccc(-c2cnc3c(c2)C(=O)N([C@H](C)CO)C[C@@H](C)[C@H](CN(C)Cc2ccccc2)O3)cc1 | -7.99%
68 | O=C(O)CCCCCNc1ncnc2ccc(Br)cc12 | 3.15%
69 | Cc1noc(C)c1S(=O)(=O)N(C)C[C@H]1OCCCC[C@@H](C)Oc2ccc(NC(=O)CCCN(C)C)cc2C(=O)N([C@H](C)CO)C[C@@H]1C | -4.38%
70 | C[C@H](O)[C@@H]1C(=O)N2CCc3c([nH]c4ccccc34)[C@@H]2C[C@@H]1N(C)C(=O)Nc1ccc(F)cc1 | 3.72%
71 | Cc1ccc(-c2nc3ccc(Cl)cn3c2Cc2ccccc2)cc1 | -21.9%
72 | C#Cc1cc(N2CCN(C(=O)c3ccoc3)CC2)n2nc(-c3cccc(Cl)c3)cc2n1 | 53.9% (active)
73 | Cc1ccc(C2=C/C(=C\c3cccnc3)C(=O)O2)cc1 | 43.1% (active)
74 | O=C(C[n+]1ccccc1)N/N=C/c1ccc(O)cc1 | 45.7% (active)
75 | COc1cc2ccccc2cc1C(=O)N1CCOCC1 | 25.1%
76 | C[C@H]1CN([C@@H](C)CO)C(=O)CCCn2cc(nn2)CO[C@@H]1CN(C)S(=O)(=O)c1ccc(-c2ccccc2)cc1 | 1.8%
77 | COc1ccc(-c2c(C#N)cnc(C)c2C)c(O)c1OC | -4.81%
78 | CCN1CCCC1CNC(=O)c1ccc2c(c1)NC(=O)/C(=C\c1ccccc1F)S2 (centres undefined) | -8.19%
79 | CSCCC(NC(=O)c1ccco1)C(=O)OCC(=O)Nc1ncc(Cl)c(C)c1Cl (centres undefined) | 59.5% (active)
80 | Cc1cc(Nc2ccc(C)c(C)c2)n2ncnc2n1 | 8.05%
81 | COc1ccc(C(=O)Nc2cccc(/C=C(/CCC(=O)O)c3nc4ccccc4s3)c2)cc1 | -6.71%
82 | Cc1ccc(CN(C)C[C@@H]2OCc3cnnn3CCCC(=O)N([C@@H](C)CO)C[C@H]2C)cc1 | 0.256%
83 | Cc1sc2nc(-c3ccccc3F)oc(=O)c2c1C | 1.32%
84 | CCNC(=S)N1CCN(c2ncccn2)CC1 | -18.8%
